Laboratory results reported in PubChem BioAssay (EPA / NIEHS).
Results filed as inconclusive are left out. Activity calls are given as the source filed them. How the source made its calls, unless noted: active means hit-call score of the fitted dose curve at least 0.9, where 1 is the maximum; inactive means score below 0.9.

What was measured:
[1] = read-out: Macrophage colony-stimulating factor (MCSF), CSF1 (gene 1435); assay: BSK_LPS_MCSF: BioMAP Diversity Plus: LPS Assay for Macrophage colony-stimulating factor (MCSF) Biomarker Activity (AID 2283083); conditions: primary human HUVEC with PBMC; actives raise or lower the signal
Outline: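 Compound is added to a human vascular primary co-culture of umbilical vein endothelium and blood mononuclear cells. After 24 h, M-CSF is quantified by ELISA. Signal changes are fitted in both directions against DMSO.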

[2] = read-out: Tissue Factor, F3 (gene 2152); assay: BSK_LPS_TissueFactor: BioMAP Diversity Plus: LPS Assay for Tissue Factor Biomarker Activity (AID 2283084); conditions: primary human HUVEC with PBMC; actives raise or lower the signal
Outline: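 In this co-culture system of umbilical vein endothelium with PBMC, stimulated with LPS, cell-surface CD142 is detected by ELISA at 24 h. Endpoint values derive from bidirectional fitting, DMSO serving as baseline.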

[3] = read-out: Tumor necrosis factor (Homo sapiens) (UniProt P01375); assay: BSK_LPS_TNFa: BioMAP Diversity Plus: LPS Assay for Tumour Necrosis Factor alpha (TNFa) Biomarker Activity (AID 2283085); conditions: primary human HUVEC with PBMC; actives raise or lower the signal;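 on AC50: TNFa protein level quantified by ELISA in the co-culture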
Outline: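 HUVEC/PBMC co-culture, LPS-stimulated; 24 h post-dose; TNFa by ELISA; gain or loss of signal fitted bidirectionally vs DMSO baseline.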

[4] = read-out: Vascular cell adhesion molecule 1 (VCAM1), VCAM1 (gene 7412); assay: BSK_LPS_VCAM1: BioMAP Diversity Plus: LPS Assay for Vascular cell adhesion molecule 1 (VCAM1) Biomarker Activity (AID 2283086); conditions: primary human HUVEC with PBMC; actives raise or lower the signal
Outline: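 ELISA read-out of VCAM-1 at 24 h post-dosing in an LPS-driven HUVEC/PBMC primary human co-culture; gain or loss of signal fitted bidirectionally against DMSO baseline. Cytotoxicity tracked in parallel cultures by SRB total-protein staining.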

[5] = read-out: CD38, CD38 (gene 952); assay: BSK_SAg_CD38: BioMAP Diversity Plus: SAg Assay for CD38 Biomarker Activity (AID 2283087); conditions: primary human HUVEC with PBMC; actives raise or lower the signal
Outline: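 Measures CD38 on a human endothelial/PBMC co-culture driven by SEB and TSST-1, 24 h after compound exposure, using ELISA with fluorescence detection; DMSO defines baseline for bidirectional curve fitting.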

[6] = read-out: CD40, CD40 (gene 958); assay: BSK_SAg_CD40: BioMAP Diversity Plus: SAg Assay for CD40 Biomarker Activity (AID 2283088); conditions: primary human HUVEC with PBMC; actives raise or lower the signal
Outline: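 Fluorescence ELISA read-out of CD40 from umbilical vein endothelium plus peripheral blood mononuclear cells, sampled 24 h after dosing. Values come from bidirectional curve fitting with DMSO as baseline.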

[7] = read-out: CD69, CD69 (gene 969); assay: BSK_SAg_CD69: BioMAP Diversity Plus: SAg Assay for CD69 Biomarker Activity (AID 2283089); conditions: primary human HUVEC with PBMC; actives raise or lower the signal
Outline: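 Values derive from bidirectional fitting relative to DMSO vehicle. Cells: umbilical vein endothelium plus peripheral blood mononuclear cells, treated 24 h before fluorescent ELISA for CD69.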

[8] = read-out: E-selectin (Homo sapiens) (UniProt P16581); assay: BSK_SAg_Eselectin: BioMAP Diversity Plus: SAg Assay for Eselectin Biomarker Activity (AID 2283091); conditions: primary human HUVEC with PBMC; actives raise or lower the signal
Outline: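 Primary human endothelial cells and peripheral blood mononuclear cells were co-cultured and exposed to chemical for 24 hours. E-selectin levels were then quantified by ELISA, with bidirectional curve fitting normalised to DMSO controls.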

[9] = read-out: Monokine induced gamma interferon (MIG), CXCL9 (gene 4283); assay: BSK_SAg_MIG: BioMAP Diversity Plus: SAg Assay for Monokine induced gamma interferon (MIG) Biomarker Activity (AID 2283092); conditions: primary human HUVEC with PBMC; actives raise or lower the signal
Outline: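 Values reflect bidirectional fitting of ELISA-measured MIG against DMSO vehicle, taken 24 h after dosing of a co-culture of human umbilical vein endothelial cells and peripheral blood mononuclear cells.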

[10] = BSK_SAg_PBMCCytotoxicity: PBMC Cytotoxicity Assessment in the BioMAP Diversity Plus: SAg Assay (AID 2283093); conditions: primary human HUVEC with PBMC;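 further: fitted both ways against DMSO so a hit may be loss or gain of signal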;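 on AC50: PBMC superantigen activated with SEB plus TSST-1 one hour after compound addition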
Outline: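 PBMC viability by Alamar Blue reduction, fluorescence read at 546/580 nm after 6 h dye exposure. Cells were dosed 1 h before SEB plus TSST-1 activation (20 ng/mL final each), then held 90 h; endothelial/PBMC human co-culture.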

[11] = read-out: Interleukin-8 (IL8), CXCL8 (gene 3576); assay: BSK_SAg_IL8: BioMAP Diversity Plus: SAg Assay for Interleukin-8 (IL8) Biomarker Activity (AID 2283094); conditions: primary human HUVEC with PBMC; actives raise or lower the signal
Outline: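 HUVEC/PBMC co-culture, 24 h post-dose; IL-8 by ELISA. Gain or loss of signal fitted bidirectionally vs DMSO baseline.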

[12] = BSK_SAg_Proliferation: Cell Proliferation Assessment in the BioMAP Diversity Plus: SAg Assay (AID 2283095); conditions: primary human HUVEC with PBMC;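 further: relative cell number as total protein by SRB absorbance in sub-confluent culture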
Outline: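 HUVEC/PBMC co-culture, 96-well. TCA-fixed (10%), 0.1% SRB stain, A560 at 96 h. Protein content used as viability readout; bidirectional fitting vs DMSO control.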

[13] = BSK_SAg_SRB: Viability Assessment in the BioMAP Diversity Plus: SAg Assay (AID 2283096); conditions: primary human HUVEC with PBMC;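 further: cells read one day after compound addition; hits may be either gain or loss of signal compared with DMSO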
Outline: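 Compounds were added to a human vascular co-culture of umbilical vein endothelium and PBMC. After 24 h, parallel cultures were fixed with 10% TCA, stained with 0.1% sulforhodamine B and read at 560 nm. Gain or loss of signal was fitted relative to DMSO.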

[14] = read-out: Monocyte Chemoattractant Protein-1 (MCP1), CCL2 (gene 6347); assay: BSK_SAg_MCP1: BioMAP Diversity Plus: SAg Assay for Monocyte Chemoattractant Protein-1 (MCP1) Biomarker Activity (AID 2283090); conditions: primary human HUVEC with PBMC; actives raise or lower the signal
Outline: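 Values derive from bidirectional fitting of ELISA-measured MCP1 against DMSO controls. Readings were taken 24 h after dosing human vascular endothelial cells co-cultured with peripheral blood mononuclear cells under superantigen stimulation.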

[15] = target: human CYP2A6, CYP2A6 (gene 1548) (UniProt P11509); assay: NVS_ADME_hCYP2A6: NovaScreen (NVS) CYP450-related Enzyme Activity (ADME) Assay for human CYP2A6 (AID 2283099; active means hit-call score of the fitted dose curve at least 0.9, where 1 is the maximum)
Outline: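 Recombinant human CYP2A6 from insect cells was incubated with chemical for 0.5 h and activity read by fluorescence. Single-concentration duplicates at 10 uM preceded concentration-response testing to 20 uM, with activity referenced to acetonitrile.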

[16] = target: human CYP2D6, CYP2D6 (gene 1565) (UniProt P10635); assay: NVS_ADME_hCYP2D6: NovaScreen (NVS) CYP450-related Enzyme Activity (ADME) Assay for human CYP2D6 (AID 2283107; active means hit-call score of the fitted dose curve at least 0.9, where 1 is the maximum)
Outline: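 Compounds were first tested in duplicate at 10 uM against recombinant enzyme produced in insect cells, with substrate turnover measured by fluorescence after 1 hour. Decreased signal, referenced to acetonitrile vehicle, was taken as reduced enzyme activity. Active chemicals went on to concentration-response testing.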

[17] = target: human CYP19A1, CYP19A1 (gene 1588) (UniProt P11511); assay: NVS_ADME_hCYP19A1: NovaScreen (NVS) CYP450-related Enzyme Activity (ADME) Assay for human CYP19A1 (AID 2283098; active means hit-call score of the fitted dose curve at least 0.9, where 1 is the maximum)
Outline: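 Fluorescence intensity read-out; activity taken as signal loss relative to acetonitrile vehicle. Extracted enzyme, specific substrate, no cells, 0.5 h exposure. Duplicate single-point screen at 10 uM, then concentration–response follow-up for actives.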

[18] = target: human CYP1A1, CYP1A1 (gene 1543) (UniProt P04798); assay: NVS_ADME_hCYP1A1: NovaScreen (NVS) CYP450-related Enzyme Activity (ADME) Assay for human CYP1A1 (AID 2283100; active means hit-call score of the fitted dose curve at least 0.9, where 1 is the maximum)
Outline: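 Compounds first went through duplicate single-concentration testing at 10 uM against purified CYP1A1. Those passing a threshold such as 30% inhibition entered singleton dose-response, highest concentration 20 uM. Signal was fluorescence measured after 1 hour.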

Measured: AC50

Sequence of E-selectin (Homo sapiens) (P16581 whole entry, looked up): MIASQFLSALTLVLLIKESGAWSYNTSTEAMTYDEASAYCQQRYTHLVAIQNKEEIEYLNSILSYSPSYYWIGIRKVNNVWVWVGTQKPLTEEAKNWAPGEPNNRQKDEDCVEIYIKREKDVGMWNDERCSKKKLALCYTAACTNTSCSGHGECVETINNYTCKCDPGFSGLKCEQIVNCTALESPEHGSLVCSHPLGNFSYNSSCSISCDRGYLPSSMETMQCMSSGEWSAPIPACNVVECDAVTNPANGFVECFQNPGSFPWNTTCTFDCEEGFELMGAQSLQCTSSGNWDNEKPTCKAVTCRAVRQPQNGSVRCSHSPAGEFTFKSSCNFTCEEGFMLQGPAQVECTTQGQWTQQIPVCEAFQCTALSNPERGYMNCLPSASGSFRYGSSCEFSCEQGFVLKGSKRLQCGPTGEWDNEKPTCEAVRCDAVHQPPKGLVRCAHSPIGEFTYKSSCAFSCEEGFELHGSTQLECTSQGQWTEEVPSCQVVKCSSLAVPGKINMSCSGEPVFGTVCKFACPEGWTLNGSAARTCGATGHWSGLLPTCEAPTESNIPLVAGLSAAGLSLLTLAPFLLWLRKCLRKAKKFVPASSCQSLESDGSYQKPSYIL
Sequence of Tumor necrosis factor (Homo sapiens) (P01375 whole entry, looked up): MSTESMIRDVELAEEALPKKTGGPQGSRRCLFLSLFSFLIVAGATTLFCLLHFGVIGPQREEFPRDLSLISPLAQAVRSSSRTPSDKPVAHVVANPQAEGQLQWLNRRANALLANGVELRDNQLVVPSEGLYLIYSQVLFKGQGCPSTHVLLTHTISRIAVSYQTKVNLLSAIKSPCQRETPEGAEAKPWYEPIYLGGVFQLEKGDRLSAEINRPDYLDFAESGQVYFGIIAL
Sequence of human CYP2A6, CYP2A6 (gene 1548) (P11509 whole entry, looked up): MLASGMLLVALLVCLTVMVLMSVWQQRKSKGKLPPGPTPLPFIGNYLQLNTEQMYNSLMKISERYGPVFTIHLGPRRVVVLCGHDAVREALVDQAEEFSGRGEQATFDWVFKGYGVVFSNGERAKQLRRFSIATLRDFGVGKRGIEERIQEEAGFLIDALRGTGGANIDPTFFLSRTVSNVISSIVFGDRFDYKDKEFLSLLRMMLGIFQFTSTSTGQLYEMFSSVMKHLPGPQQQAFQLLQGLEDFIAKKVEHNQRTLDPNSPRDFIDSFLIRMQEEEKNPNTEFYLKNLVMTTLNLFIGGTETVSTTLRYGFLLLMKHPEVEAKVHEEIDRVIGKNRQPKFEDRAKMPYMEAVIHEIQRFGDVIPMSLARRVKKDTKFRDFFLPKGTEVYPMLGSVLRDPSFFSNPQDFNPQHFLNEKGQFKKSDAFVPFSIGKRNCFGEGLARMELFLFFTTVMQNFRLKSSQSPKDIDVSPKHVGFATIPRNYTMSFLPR
Sequence of human CYP1A1, CYP1A1 (gene 1543) (P04798 whole entry, looked up): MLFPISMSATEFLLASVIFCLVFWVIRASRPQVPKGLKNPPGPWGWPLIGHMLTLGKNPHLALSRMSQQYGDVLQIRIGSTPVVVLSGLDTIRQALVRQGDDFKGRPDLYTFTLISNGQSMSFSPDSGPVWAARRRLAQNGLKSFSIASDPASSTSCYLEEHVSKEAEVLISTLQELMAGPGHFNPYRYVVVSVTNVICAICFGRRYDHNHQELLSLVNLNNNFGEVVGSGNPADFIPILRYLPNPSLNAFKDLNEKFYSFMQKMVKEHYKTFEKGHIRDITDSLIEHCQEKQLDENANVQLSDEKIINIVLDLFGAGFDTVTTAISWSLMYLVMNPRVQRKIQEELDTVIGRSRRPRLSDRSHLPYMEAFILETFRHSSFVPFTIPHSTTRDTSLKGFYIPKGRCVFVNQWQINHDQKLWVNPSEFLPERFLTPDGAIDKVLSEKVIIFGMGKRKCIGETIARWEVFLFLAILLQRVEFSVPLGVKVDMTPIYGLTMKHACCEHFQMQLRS
Sequence of human CYP2D6, CYP2D6 (gene 1565) (P10635 whole entry, looked up): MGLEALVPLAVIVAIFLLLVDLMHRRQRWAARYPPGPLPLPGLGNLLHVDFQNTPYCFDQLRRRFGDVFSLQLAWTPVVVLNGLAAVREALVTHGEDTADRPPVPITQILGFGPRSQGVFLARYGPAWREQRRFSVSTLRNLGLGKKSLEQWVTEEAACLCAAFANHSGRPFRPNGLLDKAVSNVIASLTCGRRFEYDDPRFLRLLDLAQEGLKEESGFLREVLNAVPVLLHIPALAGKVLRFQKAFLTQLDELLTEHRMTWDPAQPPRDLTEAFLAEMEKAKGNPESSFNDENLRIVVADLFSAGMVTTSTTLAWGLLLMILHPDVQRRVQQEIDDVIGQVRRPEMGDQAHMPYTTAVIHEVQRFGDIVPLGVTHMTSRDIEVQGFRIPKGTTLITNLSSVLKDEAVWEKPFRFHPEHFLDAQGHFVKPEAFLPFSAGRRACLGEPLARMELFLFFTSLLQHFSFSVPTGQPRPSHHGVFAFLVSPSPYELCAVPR
Sequence of human CYP19A1, CYP19A1 (gene 1588) (P11511 whole entry, looked up): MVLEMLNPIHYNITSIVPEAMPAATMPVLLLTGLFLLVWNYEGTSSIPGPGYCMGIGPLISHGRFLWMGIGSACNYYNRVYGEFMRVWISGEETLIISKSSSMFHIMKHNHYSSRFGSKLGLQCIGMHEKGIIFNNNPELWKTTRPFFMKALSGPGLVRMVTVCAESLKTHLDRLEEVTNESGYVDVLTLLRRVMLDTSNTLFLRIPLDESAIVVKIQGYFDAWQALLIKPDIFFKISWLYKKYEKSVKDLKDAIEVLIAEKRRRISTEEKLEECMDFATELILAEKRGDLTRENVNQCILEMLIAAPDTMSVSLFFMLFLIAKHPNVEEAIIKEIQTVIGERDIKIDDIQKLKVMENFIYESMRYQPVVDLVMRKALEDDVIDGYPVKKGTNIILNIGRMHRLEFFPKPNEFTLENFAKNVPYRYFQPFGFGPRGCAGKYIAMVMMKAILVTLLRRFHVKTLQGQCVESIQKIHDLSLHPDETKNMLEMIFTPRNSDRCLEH

CC(=O)[C@@]1(O)CC[C@H]2[C@@H]3CCC4=CC(=O)CC[C@]4(C)[C@H]3CC[C@@]21C
inactive: [1] | [2] | [3] | [4] | [5] | [6] | [7] | [8] | [9] | [10] | [11] | [12] | [13]

CN(C)C(=O)NC1(c2ccccc2)CCN(CCC[C@]2(c3ccc(Cl)c(Cl)c3)CCCN(C(=O)c3ccccc3)C2)CC1
active: [4] 6.96 µM | [10] 7.62 µM | [12] 7.39 µM | [16] 1.25 µM
inactive: [1] | [2] | [3] | [5] | [6] | [7] | [14] | [8] | [9] | [11] | [13] | [15]

O=C1c2c(O)cccc2Cc2cccc(O)c21
inactive: [1] | [2] | [3] | [4] | [5] | [6] | [7] | [14] | [8] | [9] | [10] | [11] | [12] | [13]

O=C(O)c1[nH]n(-c2ccc(S(=O)(=O)O)cc2)c(=O)c1N=Nc1ccc(S(=O)(=O)O)cc1
inactive: [1] | [2] | [3] | [4] | [5] | [6] | [7] | [8] | [9] | [10] | [11] | [12] | [13]

C=CCc1ccc(OC)c(OC)c1
active: [3] 11 µM
inactive: [1] | [2] | [4] | [5] | [6] | [7] | [14] | [8] | [9] | [10] | [11] | [12] | [13] | [15]

Cc1cc(SC2=C(O)C[C@@](CCc3ccc(N)cc3)(C(C)C)OC2=O)c(C(C)(C)C)cc1CO
inactive: [1] | [2] | [4] | [5] | [6] | [7] | [14] | [8] | [9] | [10] | [11] | [12] | [13] | [17]
active: [3] 20 µM

CC(C)(O)c1ccc(CNC(=O)c2cccnc2Oc2ccc(F)cc2)cc1
inactive: [1] | [2] | [4] | [6] | [7] | [9] | [10] | [11] | [12] | [13] | [18]
active: [3] 0.598 µM | [5] 1.19 µM | [14] 1.16 µM | [8] 0.737 µM
